Changes are numbered by the printed parent chain. In all, about 24,000 sequences were measured (“enrichment r”: median about 0.99, highest 2% from about 3.7 on). This is one part of a sample in which the highest values are shown more often than they occur.

The labels stand for the following.
T1: UNK ZnF1-3 (human, UniProt Q9C0B0 31-174)
T1 sequence: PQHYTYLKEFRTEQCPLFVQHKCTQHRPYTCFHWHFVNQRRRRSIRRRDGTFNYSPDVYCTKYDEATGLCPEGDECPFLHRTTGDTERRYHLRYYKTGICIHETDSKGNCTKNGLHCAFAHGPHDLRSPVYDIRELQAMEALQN

B1: chr16:94664806:94664807:+_ENSMUSG00000040785_ENSMUST00000117648|mus_mus|FALSE|FALSE (ssRNA)
RNA: GGGAGUUCUACAGUCCGACGAUCAUUAGGACUCUCAAAGUAUGCAGCGGCAUUUUCAUCUGCUCUGUUGCUGGCUACAAAAGAUGGCACCACUGGCAUGGAUCUUUGCAUUGGAUACUCAGAAGAAAUGUUGGCCAAAGGUGUCAACAGAGGAUUGAGCAUCA
B2: 15109990_15111016_889_CDS_ENSG00000179889_ENST00000396410|human|control|control (ssRNA)
RNA: GGGAGUUCUACAGUCCGACGAUCUGAGGAGACAUAACCCAGAGCCAAUGUUGCCAGAUUCACACCCUCCACAUGAAGCCAUAUGCCAUACUGCUCACAGAGUUCUUUCAAUCUCCCAAUCUUGUCUGUGUGUCCUACUGCUGCCAACAGAGGAUUGAGCAUCA
B3: 17503471_17513584_185_CDS_ENSG00000151552_ENST00000428702|human|control|control (ssRNA)
RNA: GGGAGUUCUACAGUCCGACGAUCCUUAAAGAGAGACUUGGAUUUGGCAUUGCCCCCGGCCCAUCCUCCAGCAACGCAAAGAAUUGCAUCCACCUUCUCUUCACCCAAGAGCUUUCCAACCUCAGCAGUCACCCAGUUGCGGGCCAACAGAGGAUUGAGCAUCA
B4: chr10:33190432:33190433:-_ENSG00000150093_ENST00000302278|hu_mus|hu_hu_hu_mus_True|1_98 (ssRNA)
RNA: GGGAGUUCUACAGUCCGACGAUCUACAUUUUCCAAACCUGCACAUGAAUAAAACCCUGGCCACAGAGCCCCAAAACUACCCUACUGUGACUAAGAUGCUGCUGCUGUGAGCUUGGUGUUGCAAAAUCCGCCUGAGUCAGUACUCAACAGAGGAUUGAGCAUCA
B5: chr10:33190432:33190433:-_ENSG00000150093_ENST00000302278|hu_mus|hu_hu_hu_mus_True|68_98 (ssRNA)
RNA: B4 RNA with C71U, A75G, C137A, A138G, U140A, A141U, C142U, U143C
B6: chr6:35837335:35837336:-_ENSG00000096063_ENST00000361690|hu_mus|FALSE|FALSE (ssRNA)
RNA: GGGAGUUCUACAGUCCGACGAUCGGGCUCCUGCUCAUCCCCAGAAGGUGUAUCUGCCCGAAUGCUCUCCUCCAGCUGGGUGAUGUCCUGUCGGGUGAGUGACUGCUCUGCAGAGGAUUGGCACACCAUGGUCUCAGAGGCCGUCAACAGAGGAUUGAGCAUCA

The experiment has as its target T1, UNK ZnF1-3. Nature of the experiment: nsRBNS (natural sequence RNA bind-n-seq); RBNS binding buffer (assumed for nsRBNS): 25 mM Tris pH 7.5, 150 mM KCl, 3 mM MgCl2, 0.01% Triton X-100, 500 ug/ml BSA, 20 U/ml SUPERase-In, 4 C; UNK is unkempt and MSI1 is Musashi-1; names of the RNAs are library labels; protein concentration not given here; high values mean tight binding.
Turning to B1, the binding signal is 1.22 enrichment R.

B2 returned a binding signal of 1.36 enrichment R. Regarding B3, the binding signal amounted to 1.33 enrichment R. As to B4, the binding signal came to 1.13 enrichment R.

For the molecule B5, the binding signal amounted to 0.909 enrichment R. Next, B6: 3.58 enrichment R.

The record behind these values is publication PMC12136788.
